Rows were chosen to be rich in hits. Some 7.5% of all compounds tested hit in one or more screens of this group.
HCV inhibitor = HCV inhibition; Huh7.5.1 HCVcc-Cre infection, luciferase reporter, 44 h; Potency, µM (doses to about 41.8 µM), most hits filed as inhibitors; 3.4% of 340,000 active
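Reporter virus HCVcc-Cre (~0.5 moi) infects cells exposed to compound; seeding density 1,000 cells/well with 4 h settling beforehand. Luminescence, 15 sec read, taken 44 h post-infection following a 15 min RT substrate incubation.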
Giardia FBPA inh = blocks Giardia fructose-bisphosphate aldolase activity; AID 2451; Potency, µM (top dose mostly 59.6 µM), most hits filed as inhibitors; purified Giardia FBPA; 0.71% of 290,000 active; A8B2U2; further: nearly all actives have a fitted effect of over 55% in size
Target sequence (A8B2U2 whole entry, looked up): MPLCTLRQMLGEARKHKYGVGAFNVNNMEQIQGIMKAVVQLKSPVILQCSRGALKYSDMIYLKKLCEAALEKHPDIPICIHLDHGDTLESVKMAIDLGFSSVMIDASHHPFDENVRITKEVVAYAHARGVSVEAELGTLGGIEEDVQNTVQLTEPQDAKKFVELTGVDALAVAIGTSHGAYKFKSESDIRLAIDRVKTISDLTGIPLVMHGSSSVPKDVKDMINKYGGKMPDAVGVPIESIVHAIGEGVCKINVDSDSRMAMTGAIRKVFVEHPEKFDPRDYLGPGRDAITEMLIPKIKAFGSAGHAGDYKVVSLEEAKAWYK
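Giardia FBPA (40 nM reagent) was preincubated 10 min at RT with compound (up to 57.5 uM final), then substrate plus GAPDH/TPI/NAD/arsenate coupling system with diaphorase/resazurin was added; resorufin fluorescence (525/598 nm) was read after 20 min.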
VACV mCherry inh = inhibitors of vaccinia virus infection (mCherry reporter signal) | Vaccinia virus mCherry reporter infection, fluorescence | Potency, µM (top dose mostly 36.5 µM), usual class: inhibitors | 0.63% of 310,000 active; calls by dose curve; tested in A549 cells; further: nearly all actives have a fitted effect of over 35% in size
HCMV inh = human cytomegalovirus inhibition. 4.5% of 410,000 active. HFF cells, HCMV-luciferase reporter, 72 h; active compounds read low. activity change, negative = inhibition, % at 57.5 µM. AID 1259415; in the data active means activity change below about -60%; inconclusive means no clear call, values can overlap the other calls; inactive means above about -39%
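HFF cells seeded 16 h at 37C, treated with compounds, infected with luciferase-reporter HCMV at MOI 1 PFU/cell; luciferase read at 72 h post infection, normalized to buffer-only and Salinomycin controls.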
FMDV antiviral = antivirals against foot and mouth disease virus; AID 1159524; FMDV antiviral cell-based qHTS; Potency, µM (highest dose often 57.9 µM), most hits filed as inhibitors; 1.2% of 410,000 active; calls by dose curve; tested in HEK293T cells; further: read-out not given here; nearly all actives have a fitted effect of over 45% in size
Vaccinia Venus = vaccinia inhibition (Venus reporter); Vaccinia virus Venus reporter expression, fluorescence; Potency, µM (top dose mostly 36.5 µM), hits mostly inhibitors; 0.46% of 330,000 active; calls by dose curve; tested in A549 cells; further: nearly all actives have a fitted effect of over 30% in size
Hits are given with their value; – = inactive; ? = inconclusive; · = not tested or not shown; [ ] = dose if it differs, or a comment. Unless noted, the call rests on the fitted dose curve; in most records, active means well fitted curve in the direction sought with a large enough effect; inconclusive means small, poorly fitted or top-dose-only effect, or another doubt; inactive means no such curve, though single readings can be large; an effect the other way counts as inactive or inconclusive.

SMILES | HCV inhibitor | Giardia FBPA inh | VACV mCherry inh | HCMV inh | FMDV antiviral | Vaccinia Venus
COCC(C)NC(=O)CCS(=O)(=O)c1nc(-c2ccc(OC)cc2)cc(C(F)(F)F)n1 (stereo not given) | ? | – | – | -104 | 32µM | –
CS(=O)(=O)N(CC(=O)NCC1CCCO1)c1ccc(Cl)c(Cl)c1 (stereo not given) | – | – | – | – | · | –
COc1ccc2sc(-c3ccccc3OC)c(C#Cc3cncn3C)c2c1 | ? | · | – | – | – | –
COC(=O)C1=C(C)N(c2ccc(Cl)cc2)/C(=C/c2ccc(O)cc2)C1=O | ? | – | – | – | 25µM | –
CSCCC(NC(=O)c1ccccc1Br)C(=O)NNC(=O)c1cc(C)oc1C (stereo not given) | – | · | · | -63 | – | ·
COc1ccc(CC(=O)OCC(=O)Nc2ccc(N3CCOCC3)cc2)cc1 | – | – | · | – | – | ·
CNc1nc(Nc2ccc(C)cc2C)c2sccc2n1 | · | · | – | -63 | ? | –
Cn1c(SCC(=O)Nc2nc3ccccc3s2)nnc1-c1ccccc1 | – | – | – | – | – | –
COc1cc(OC)c2cc(C(=O)N/N=C/c3ccccc3O)[nH]c2c1 | 8.91µM | – | 1.12µM | -95.9 | – | ?
c1ccc2[nH]c(-c3cscn3)nc2c1 | –[8.37 µM] | – | – | -90 | – | –
Cc1ncc2c(c1CNC(=O)CN1CCCC1)CCN(C(=O)c1ccc(F)cc1F)C2 | · | · | – | · | – | –
Cc1cc(C)c2c(=O)cc(C(=O)Nc3ccc(S(=O)(=O)Nc4onc(C)c4C)cc3)oc2c1 | · | · | –[7.34 µM] | – | – | –[7.34 µM]
CCOc1cc(/C=C2\C(=O)ON=C2c2ccccc2)ccc1OC | – | – | · | – | 35µM | ·
COc1ccc2ccccc2c1/C=N/NC(=O)c1cccc(C)c1 | 11.2µM | · | · | – | – | ·
CCCCn1c(SCC(=O)NCc2ccco2)nc2ccccc2c1=O | ? | – | – | – | – | –
CCC(CC)C(=O)Nc1ccc([N+](=O)[O-])cn1 | – | – | – | -84 | – | –
O=C(NCc1ccccc1)c1cccc(Nc2nc3ccccc3n3nnnc23)c1 | · | · | ? | – | – | ?
CN(C)CCN1C(=O)c2ccccc2C1=O | – | · | – | – | – | –
CCN(CC)CCCNC(=O)c1sc2nc3n(c(=O)c2c1C)CCCCC3 | · | · | – | – | – | –
CN(C)c1ccc(N=Nc2ccccc2C(=O)OCC(=O)Nc2ccccc2C(F)(F)F)cc1 | – | – | – | -74.6 | – | –
Cc1cc(C)c(C(=O)COC(=O)Cn2c(C)csc2=O)cc1C | · | · | – | – | – | –
COc1cc(C(C)=O)ccc1OCC(=O)Nc1ccc(Cl)c(S(=O)(=O)N2CCOCC2)c1 | 13µM | · | · | – | 20µM | ·
CCOC(=O)Cc1ccc(Nc2nc(NCc3ccccc3)nc3ccsc23)cc1 | · | · | – | – | 28µM | –
COc1cccc(CNc2ncc(C(=O)Nc3cc(OC)c(OC)c(OC)c3)c(C)n2)c1 | ? | – | · | – | ? | ·
O=C(/C=C\c1cccs1)c1c(O)ccc2ccc(=O)oc12 | – | – | – | -61.6 | – | –
SMILES | HCV inhibitor | Giardia FBPA inh | VACV mCherry inh | HCMV inh | FMDV antiviral | Vaccinia Venus
C[N+]1(CC(=O)c2ccc(Oc3ccccc3)cc2)CCOCC1 | · | · | – | · | · | –
O=C(NCCOc1ccc(F)cc1)c1ccccc1SCc1ccccc1 | ? | – | – | -62 | – | –
COc1ccc(-c2cc(C(=O)Nc3c(C)nn(Cc4ccccc4C)c3C)no2)cc1 | · | · | – | – | – | –
COC(=O)C1=C(C)NC(C)=C(C(=O)OCCN2CCN(C(c3ccccc3)c3ccccc3)CC2)C1c1cccc([N+](=O)[O-])c1 (stereo not given) | · | · | · | -64 | · | ·
N#Cc1ccc(C2=NC(C(F)(F)F)(C(F)(F)F)c3c(n(Cc4ccco4)c(=O)[nH]c3=O)N2)cc1 | – | – | · | -85.1 | – | ·
CCc1ccccc1NC(=O)Cn1nnc(C(=O)NCc2cccc(OC)c2)c1N | – | – | – | – | – | –
CC(=O)Nc1ccc(NC(=O)c2cc(C3CC3)nc3c2cnn3C(C)C)cc1 | 10µM | · | ? | – | – | –
S=C1NC[C@H](Cc2ccccc2)N1CC1CCN(CCCC2CCCCC2)CC1 | · | · | · | -104.8 | · | ·
O=C(c1ccco1)N1CCN(S(=O)(=O)c2ccccc2[N+](=O)[O-])CC1 | – | – | – | – | – | –
CNc1nc(NCc2ccc(C)cc2C)c2sccc2n1 | · | · | – | – | ? | –
CCCn1c2c(c(O)c(C(=O)Nc3ccccc3)c1=O)CCCC2 | 10µM | – | – | – | – | –
CC1=C([N+](=O)[O-])C(c2ccccc2)C2=C(N1)c1ccccc1C2=O (stereo not given) | ? | – | 13µM | ? | ? | ?
Cc1cn([C@H]2C[C@H](O)[C@@H](CNCc3cccc(OC4CCCC4)c3)O2)c(=O)[nH]c1=O | · | · | – | – | ? | –
O=C(c1ccc2c(=O)n(Cc3ccccc3)c(=S)[nH]c2c1)N1CCCC1 | – | – | – | ? | – | –
CC(C)(CNC(=O)c1ccc([N+](=O)[O-])c(Cl)c1)CNC(=O)c1ccc([N+](=O)[O-])c(Cl)c1 | ? | – | · | -97 | ? | –
C#CCOCCOCCOCCNc1nc(N2CCN(C(=O)CCCCCCCCCCNC(=O)Cn3cc(C[C@@H](C)O)nn3)CC2)nc(N2CCN(C(=O)CCCCCCCCCCNC(=O)[C@@H]([C@H](C)CC)n3cc(CCCCCN)nn3)CC2)n1 | ? | · | ? | · | 35µM | ?
CS(=O)(=O)N1CCc2cc(-c3csc(NC(=O)Cc4cccs4)n3)ccc21 | 1.41µM | – | ? | -94.2 | 12.6µM | ?
COC(=O)c1ccc(-n2c(C)cc(C(=O)COC(=O)C3=COCCO3)c2C)cc1 | – | · | – | -66 | – | –
CCOC(=O)c1ccc(NC(=O)c2c(NCc3cc(OC)c(OC)cc3OC)sc3c2CCCC3)cc1 | · | · | – | – | – | –
COc1cccc2cc(C(=O)c3ccccc3)oc12 | – | – | – | – | – | –
c1ccc(CNc2nc(N3CCN(Cc4ccccc4)CC3)nc3ccccc23)cc1 | ? | – | ? | – | ? | –
Cc1nc2ccc(C(=O)N3CCN(Cc4ccccc4)CC3)cc2[nH]1 | – | · | – | – | – | –
COc1ccc(OCCN(C)C(=O)c2cccc(S(=O)(=O)N(C)c3ccccc3)c2)cc1 | 14µM | · | – | – | – | –
Cc1ccc(C)c(NC(=S)NCCc2c[nH]c3ccccc23)c1 | ? | – | – | -78.0 | – | ?
COC(=O)c1cc(=O)n(Cc2ccc3c(c2)OCO3)c(=Nc2ccc(F)cc2)s1 | ? | – | ? | – | 13µM | –
